CYP2C19 inh = human CYP2C19 inhibition. 21% of 96,000 active. P33261. CYP2C19 Supersomes, luciferin-H EGE luminescence, 30 min. inhibition, % at 5 µM;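 active = CYP2C19 inhibition above a set limit at 5 µM in the primary screen, cut at about 50% in these data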
CYP2C9 inhib = inhibitors of human CYP2C9; CYP2C9 Supersomes, luciferin-H conversion, luminescence; P11712; AID 777; inhibition, % at 5 µM; 20% of 96,000 active;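 active = blocking of liver enzyme CYP2C9 beyond about 50% at 5 µM, limit read from the data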
CYP2C9 activ = activators of human CYP2C9 | P11712 | recombinant CYP2C9, luciferin-H conversion, luminescence; stronger effect = higher value; factor 1 = untreated enzyme, 0 = blocked | activation factor at 5 µM | 1.4% of 96,000 active;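 active = activation factor of 2 or more for CYP2C9 at a 5 µM dose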
PLK1 kinase inh = blocks human PLK1 kinase activity | P53350 | recombinant PLK1 kinase, TR-FRET peptide phosphorylation | inhibition, % at 10 µM | 0.53% of 97,000 active;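 active = inhibition of 50% or more in the single-concentration screen; inactive = inhibition below 50%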
Target sequence (P53350 whole entry, looked up): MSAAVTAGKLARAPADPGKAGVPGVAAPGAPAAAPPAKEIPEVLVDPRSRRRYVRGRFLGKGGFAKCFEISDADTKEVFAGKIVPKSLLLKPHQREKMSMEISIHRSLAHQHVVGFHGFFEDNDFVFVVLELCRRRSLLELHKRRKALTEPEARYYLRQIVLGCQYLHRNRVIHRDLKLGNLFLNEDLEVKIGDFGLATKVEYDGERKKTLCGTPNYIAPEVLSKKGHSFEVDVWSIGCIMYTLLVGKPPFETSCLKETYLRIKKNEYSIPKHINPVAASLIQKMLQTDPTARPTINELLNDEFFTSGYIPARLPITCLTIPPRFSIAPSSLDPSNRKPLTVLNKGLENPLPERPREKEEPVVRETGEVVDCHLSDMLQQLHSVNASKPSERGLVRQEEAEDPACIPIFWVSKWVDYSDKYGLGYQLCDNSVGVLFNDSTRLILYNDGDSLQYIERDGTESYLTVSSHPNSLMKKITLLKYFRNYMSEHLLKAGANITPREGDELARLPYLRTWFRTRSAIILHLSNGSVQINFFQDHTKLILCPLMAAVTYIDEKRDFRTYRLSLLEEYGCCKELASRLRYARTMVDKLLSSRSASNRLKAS
Plk1 PBD FP = inhibitors of human Plk1 polo box domain binding; P53350; Plk1 PBD phosphopeptide binding, fluorescence polarization; inhibition, %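 (tested at about 20 µM)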; 0.13% of 97,000 active; AID 693; in the data active = inhibition above about 34%, passing the limit was not always enough
CYP2C19 act = increases human CYP2C19 enzyme activity; P33261; recombinant CYP2C19, luciferin-H EGE luminescence; stronger effect = higher value; 0 = fully inhibited enzyme, 1 = untreated enzyme; activation factor at 5 µM; 96,000 tested, under 10 active;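 active = activation factor of at least 2 at 5 µM in the primary screen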
A number is an active result; - = inactive; . = not tested or not shown. Only some compounds are listed: those with a hit (about 28% of all), similar ones and a draw of the others.

SMILES	CYP2C19 inh	CYP2C9 inhib	CYP2C9 activ	PLK1 kinase inh	Plk1 PBD FP	CYP2C19 act
COc1ccc(NC2(c3ccc(Cl)cc3)C(=O)c3ccccc3C2=O)cc1	.	.	.	-	-	.
CCN1C(=O)/C(=c2\o/c(=C3\C=Cc4ccccc4N3CC)c(=O)n2CC)SC1=S	-	-	-	-	-	-
Cc1ccc(C)c(C(=O)CSc2n[nH]c(-c3ccncc3)n2)c1	98.3	99.4	-	-	-	-
Cc1ccc(C2C3CN(C(C)C)CC=C3C(C#N)=C(N)C2(C#N)C#N)cc1 (stereo not given)	-	-	-	.	.	-
Cc1cc(C(=O)CSc2nc3ccccc3n2C)c(C)n1C	-	-	3.4	-	-	-
Cc1ccc2nc(-c3cccnc3SCC(=O)N3c4ccccc4CC3C)[nH]c2c1 (stereo not given)	-	-	-	-	-	-
COc1ccc(S(=O)(=O)Cc2ccc(C(=O)NCc3cccs3)o2)cc1	-	60	-	-	-	-
O=Cc1ccccc1Oc1ccccc1	-	-	-	-	-	-
Cc1cc(NC(=O)CCC(=O)N(c2ccccc2)C(C(=O)NC2CCCC2)c2cccs2)no1 (stereo not given)	77.4	69.5	-	-	-	-
COc1cccc(OC)c1C(=O)OCC(=O)Nc1ccc(OC(F)(F)F)cc1	75	99	-	-	-	-
CCOC(=O)c1cnc(SCc2nc(N)nc(Nc3ccccc3)n2)nc1N	66	84	-	-	-	-
O=C(O)CCC(=O)Nc1ccc(-c2nnc(-c3ccco3)o2)cc1	-	-	-	53	-	-
Oc1c(C(c2cccs2)N2CCC3(CC2)OCCO3)sc2ncnn12 (stereo not given)	87	58	-	-	-	-
CCOC(=O)C(=O)/C(=C\N(C)C)c1onc(-c2c(Cl)cccc2Cl)c1C(=O)OC	54.8	91.2	-	-	-	-
O=C(CCc1nc(-c2ccccc2F)no1)NC1CCCCCC1	-	-	-	-	-	-
COc1ccc(C2C3=C(CC(C)(C)CC3=O)Oc3ncn(CCO)c(=N)c32)cc1OC (stereo not given)	-	-	-	-	-	-
CCCN(CCO)Cc1ccc2ccccc2c1	52	-	-	-	-	-
C=CCOc1ccc2c(c1)C(=NO)c1cc(OCC=C)ccc1-2	-	82	-	-	-	-
CCCC(C(=O)NC1CCCC1)N(C(=O)Cn1nnc(-c2ccc(C)o2)n1)c1ccccc1OC (stereo not given)	88	81	-	-	-	-
O=C(Nn1c(O)c(C=C2N=c3ccccc3=N2)sc1=S)c1cccc(Cl)c1	-	-	-	-	-	-
COc1cc2c(cc1OC)C(c1cccnc1)CC(=O)N2 (stereo not given)	-	-	-	-	-	-
CC(=O)Nc1ccc(S(=O)(=O)N(CCO)Cc2ccccc2)cc1	56	71	-	-	-	-
COCC(=O)Nc1nnc(Cc2ccc(OC)cc2)s1	.	.	.	-	-	.
Cn1c(/C=C/N2CCOCC2)c(C(=O)c2ccc(Br)cc2)c(=O)n(C)c1=O	-	-	-	-	-	-
Nc1c(NCc2ccccc2)c2ccccc2oc1=O	96.7	73.1	-	-	-	-
SMILES	CYP2C19 inh	CYP2C9 inhib	CYP2C9 activ	PLK1 kinase inh	Plk1 PBD FP	CYP2C19 act
O=C(CCN1C(=O)c2ccccc2S1(=O)=O)Nc1ccc2c(c1)OCCO2	-	58.8	-	-	-	-
C=CCn1c(SCC(=O)C(C)(C)C)nnc1-c1ccccn1	.	.	.	-	-	.
Cc1ccc(S(=O)(=O)CC(=O)c2ccccc2)cc1	-	-	2.9	-	-	-
Cc1ccc(N(CC(=O)Nc2ccccc2-c2ccccc2)S(=O)(=O)c2ccccc2)cc1	55	60	-	-	-	-
O=C(CN1C(=O)c2ccccc2C1=O)Nc1ccccc1C(=O)N1CCCC1	-	-	-	-	-	-
Fc1ccc2c(c1)C(c1ccncc1)=NNC(c1cccnc1)=N2	51.1	54.5	-	-	-	-
O=C(OCCCN=C1NS(=O)(=O)c2ccccc21)C1CC(=O)N(c2ccc(Cl)cc2)C1 (stereo not given)	.	.	.	-	-	.
CC1(C)N=C(c2ccccc2)C(=O)N1	-	-	-	-	-	-
COCCN(C(=O)CCC(=O)Nc1cccnc1)C(C(=O)NC1CCCCC1)c1ccccc1 (stereo not given)	-	-	-	-	-	-
O=C(CCS(=O)(=O)Cc1ccc(Cl)cc1)NCCCN1CCOCC1	-	-	-	-	-	-
CC1(C)NC(=O)N(CC(O)COc2ccc(-c3ccccc3)cc2)C1=O (stereo not given)	-	-	-	-	-	-
N#CCCNc1ccc(OCCC#N)cc1	-	-	-	-	-	-
CCOC(=O)C1=C(C)OC(N)=C(C(=O)OCC)C1c1cccnc1 (stereo not given)	92.5	96.0	-	-	-	-
CCCCN(C)CCNC(=O)Cn1ncc2c(=O)oc3ccc(C)cc3c21	-	-	-	-	-	-
Cc1cc(N2CCCCC2)nc(SCC(=O)c2ccccc2)n1	-	-	-	-	-	-
CC(C)CCNC(=O)C(c1ccco1)N(Cc1cccs1)C(=O)Cn1nnc2ccccc21 (stereo not given)	73	59	-	.	.	-
O=C(CCC1CCCCC1)Nc1ccccc1O	93	64	-	-	-	-
CCc1cc2cccc(C)c2nc1SCC(=O)N1CCN(C(=O)c2ccco2)CC1	-	57	-	.	.	-
CCOc1ccc(C(=O)N2CCCC2)cc1	.	.	.	-	-	.
CNC(=S)Nc1cc(OC)ccc1OC	-	-	-	-	-	-
COc1ccc(-c2nnn(CC(=O)N(C3CCCC3)C(C)C(=O)NC3CCCC3)n2)cc1OC (stereo not given)	81	59	-	-	-	-
O=C(c1cc2nc(-c3ccco3)cc(C(F)(F)F)n2n1)N1CCN(c2ccccc2)CC1	63.3	71.6	-	-	-	-
O=C(c1cc(-c2ccccc2O)on1)N1CCc2ccccc2C1	-	-	-	-	-	-
COc1cc(OC)cc(-c2nnc(SCC(=O)N(C(C)C)C(C)C)o2)c1	72	-	2.3	-	-	-
CCOC(=O)C(C)Oc1ccc(=O)n(-c2ccccc2)n1 (stereo not given)	-	-	-	-	-	-
SMILES	CYP2C19 inh	CYP2C9 inhib	CYP2C9 activ	PLK1 kinase inh	Plk1 PBD FP	CYP2C19 act
CC(=O)Nc1n[nH]c(S(=O)(=O)Cc2ccc(Cl)cc2Cl)n1	-	-	-	-	-	-
c1ccc(OCCSc2nc3ccccc3[nH]2)cc1	.	.	.	-	-	.
COc1cc(-c2nnn(CC#N)n2)ccc1OCc1ccccc1	96	76	-	-	-	-
CCOc1ccc(Cn2c(=O)oc3ccc(C)cc32)cc1OC	64	-	-	-	-	-
Cc1c(Cl)c([N+](=O)[O-])nn1CC(=O)N1CCc2ccccc2C1	-	-	-	-	-	-
COC(=O)C(CC(C)C)NC(=O)c1ccc(F)cc1 (stereo not given)	-	-	-	-	-	-
CN(C)CCN1C(=O)C(=O)/C(=C(/O)c2ccc(F)cc2)C1c1ccccc1 (stereo not given)	-	-	-	-	-	-
CN(C)/C=C(\C#N)c1nc2ccccc2[nH]1	-	-	-	-	-	-
O=C1CCN(S(=O)(=O)c2ccccc2)C2CCCCC12 (stereo not given)	94.0	-	-	-	-	-
CCc1nc(SCC(=O)N2c3ccccc3CC2C)c2c(C)c(C)sc2n1 (stereo not given)	63.5	99.2	-	-	-	-

Screens from PubChem BioAssay.
